Reference: PubChem BioAssay (Tox21)
Where “and” joins values, the source holds several entries; their conditions need not be identical. Equal values may be shown once. Results filed as inconclusive are left out. Calls of active or inactive are those of the source. Calls follow the shape of the dose curve; as a rule, active = well fitted curve in the direction sought with a large enough effect in the repeat runs; inconclusive = weak or mixed curves; inactive = no such curve, though single readings can be large; an effect the other way counts as inactive or inconclusive.

Key:
[1] = qHTS assay for identifying genotoxic compounds that show differential cytotoxicity against isogenic chicken DT40 cell lines with known DNA damage response pathways - wild type cell line (AID 743012); also: nearly all actives have a fitted effect of over 60% in size; also: potency is read from the fitted curve at half-maximal effect
In short: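 300 wt DT40 cells/well; cpd (DMSO) pintool-transferred after ~0.5 h at 37 C/5% CO2; 40 h incubation; CellTiter-Glo added, 30 min RT; luminescence read.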

[2] = qHTS assay for identifying genotoxic compounds that show differential cytotoxicity against isogenic chicken DT40 cell lines with known DNA damage response pathways - Rev3 mutant cell line (AID 743014); also: nearly all actives have a fitted effect of over 55% in size; also: potency is read from the fitted curve at half-maximal effect
[3] = qHTS assay for identifying genotoxic compounds that show differential cytotoxicity against isogenic chicken DT40 cell lines with known DNA damage response pathways - Rad54/Ku70 mutant cell line (AID 743015); also: nearly all actives have a fitted effect of over 60% in size; also: potency is read from the fitted curve at half-maximal effect
[4] = biological target: Androgen receptor (Homo sapiens) (UniProt P10275); test: qHTS assay to identify small molecule agonists of the androgen receptor (AR) signaling pathway using the MDA cell line (AID 743040; also: nearly all actives have a fitted effect of over 20% in size)
In short: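 Luciferase read-out, ONE-Glo, 30 min RT. Cells: MDA-kb2 AR-luc, MMTV promoter with AR and GR response elements. Compound exposure 16 h, 37C, 0% CO2, after 5 h pre-incubation. qHTS agonist mode.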

[5] = qHTS assay to identify small molecule antagonists of the androgen receptor (AR) signaling pathway using the MDA cell line - cell viability counter screen (AID 743041; also: nearly all actives have a fitted effect of over 45% in size; also: potency is read from the fitted curve at half-maximal effect)
In short: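 Cytotoxicity counter screen: MDA-kb2 AR-luc cells, compound + R1881, 16 h, 37C, 0% CO2; CellTiter-Fluor added at 15.5 h, fluorescence read after 30 min.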

[6] = biological target: Androgen receptor (Homo sapiens) (UniProt P10275); test: qHTS assay to identify small molecule antagonists of the androgen receptor (AR) signaling pathway using the MDA cell line (AID 743042; also: potency is read from the fitted curve at half-maximal effect; nearly all actives have a fitted effect of over 55% in size)
In short: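 MDA-kb2 breast carcinoma cells carrying MMTV-luciferase (AR/GR responsive) were co-treated with compounds and the agonist R1881 for 16 h at 37C. Inhibition read as ONE-Glo luminescence; CellTiter-Fluor fluorescence measured in parallel for cytotoxicity.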

[7] = qHTS assay to identify small molecule antagonists of the thyroid receptor (TR) signaling pathway (AID 743065); also: nearly all actives have a fitted effect of over 55% in size; also: potency is read from the fitted curve at half-maximal effect
In short: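 GH3.TRE-Luc rat pituitary cells (two TREs driving luciferase) were dosed with compound, then stimulated with 1 nM T3 (final) for 23.5 h at 37 C. ONE-Glo luminescence was the read-out, with CellTiter-Fluor fluorescence as the cytotoxicity counter-screen.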

[8] = qHTS assay to identify small molecule antagonists of the androgen receptor (AR) signaling pathway - cell viability counter screen (AID 743033; also: nearly all actives have a fitted effect of over 45% in size; also: potency is read from the fitted curve at half-maximal effect)
[9] = qHTS assay to identify small molecule antagonists of the thyroid receptor (TR) signaling pathway - cell viability counter screen (AID 743064); also: nearly all actives have a fitted effect of over 50% in size; also: potency is read from the fitted curve at half-maximal effect
In short: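 Counter screen for cytotoxicity: compound plus T3 (1 nM final) on GH3.TRE-Luc cells, 23.5 h at 37 °C, then fluorescence viability readout with CellTiter-Fluor.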

Sequence of Androgen receptor (Homo sapiens) (P10275 whole entry, looked up): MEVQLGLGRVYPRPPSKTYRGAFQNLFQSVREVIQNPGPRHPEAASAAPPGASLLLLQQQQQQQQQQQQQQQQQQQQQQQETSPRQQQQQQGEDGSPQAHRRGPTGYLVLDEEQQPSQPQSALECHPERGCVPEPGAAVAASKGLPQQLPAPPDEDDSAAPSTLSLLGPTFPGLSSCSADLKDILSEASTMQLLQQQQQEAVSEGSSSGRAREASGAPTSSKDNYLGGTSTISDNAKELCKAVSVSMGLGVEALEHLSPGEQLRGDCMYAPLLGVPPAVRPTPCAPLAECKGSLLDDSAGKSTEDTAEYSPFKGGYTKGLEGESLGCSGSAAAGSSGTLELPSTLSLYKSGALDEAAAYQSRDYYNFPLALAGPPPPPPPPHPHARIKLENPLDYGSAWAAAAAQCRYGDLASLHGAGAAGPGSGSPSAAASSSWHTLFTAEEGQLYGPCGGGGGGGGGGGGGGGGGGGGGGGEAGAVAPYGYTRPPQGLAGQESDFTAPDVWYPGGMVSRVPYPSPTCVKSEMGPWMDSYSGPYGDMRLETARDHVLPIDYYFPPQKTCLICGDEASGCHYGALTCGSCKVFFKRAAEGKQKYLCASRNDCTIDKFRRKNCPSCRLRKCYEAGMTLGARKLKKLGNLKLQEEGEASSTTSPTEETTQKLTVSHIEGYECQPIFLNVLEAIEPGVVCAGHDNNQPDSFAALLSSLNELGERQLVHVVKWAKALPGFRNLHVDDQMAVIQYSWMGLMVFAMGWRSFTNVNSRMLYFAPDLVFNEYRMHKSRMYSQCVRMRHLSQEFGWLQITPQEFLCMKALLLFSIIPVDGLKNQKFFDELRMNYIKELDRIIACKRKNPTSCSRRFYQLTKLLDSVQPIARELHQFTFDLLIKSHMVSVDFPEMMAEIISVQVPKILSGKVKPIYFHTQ

Structure (SMILES) | Potency [1] | Potency [2] | Potency [3] | Potency [4] | Potency [5] | Potency [6] | Potency [7] | Potency [8] | Potency [9]
CCCOc1sc(C(=O)N2CCC(c3cc(CN)ccc3F)CC2)c(C)c1Br | 14.1 µM (active) | 17.7 µM (active) | 14.1 µM (active) | inactive | 49.9 µM (active) | 44.5 µM (active) | 7.91 µM (active) |  | 
Oc1c(Br)cc(Br)c2cccnc12 | 11.9 µM (active) | 11.9 µM (active) | 13.3 µM (active) |  | inactive |  | 16.8 µM (active) | inactive | 
COc1ccc2sc(C(=O)Nc3nnn[nH]3)c(OC(C)C)c2c1 | 30.5 µM (active) | 27.2 µM (active) | 17.2 µM (active) |  |  |  | 6.09 µM (active) | 24.5 µM (active) | 7.66 µM (active)
C=C[C@](C)(O)CC[C@@H]1[C@@]2(C)CCCC(C)(C)[C@@H]2CC[C@@]1(C)O | 24.3 µM (active) | 19.3 µM (active) | 19.3 µM (active) |  | inactive |  | 43.3 µM (active) |  | 
CCCCCCOc1cc(C)c(O)c(C)c1C | 19.6 µM (active) | 22 µM (active) | 15.5 µM (active) |  | inactive |  | 55.1 µM (active) |  | 49.2 µM (active)
CCCCCCCCCCCCCOP(=O)(O)O | inactive | inactive | inactive |  |  |  | inactive | inactive | inactive
O=C1NCCN1CCN1CCC(c2cn(-c3ccc(F)cc3)c3ccc(Cl)cc23)CC1 | 944 nM (active) and 1.5 µM (active) | 1.88 µM (active) and 2.37 µM (active) | 1.68 µM (active) and 2.66 µM (active) |  | 13.3 µM (active) and 21.1 µM (active) | 11.9 µM (active) and 18.8 µM (active) | 5.96 µM (active) |  | 
Cc1occc1SSc1ccoc1C | 19.3 µM (active) | 19.3 µM (active) | 15.4 µM (active) |  | inactive |  | 68.6 µM (active) |  | 
Clc1ccc(C(Cn2ccnc2)OCc2ccsc2Cl)c(Cl)c1 (configuration not stated) | 7.5 µM (active) | 11.9 µM (active) | 13.3 µM (active) |  | inactive |  |  |  | 13.3 µM (active)
